Data on 3 molecules can be found in PubChem BioAssay (EPA / NIEHS).

Read-out in test [1]: Matrix Metallopeptidase 1 (MMP1), MMP1 (gene 4312)
Put plainly: BSK_BE3C_MMP1: BioMAP Diversity Plus: BE3C Assay for Matrix Metallopeptidase 1 (MMP1) Biomarker Activity (AID 2283024). Conditions: primary human bronchial epithelial cells; actives raise or lower the signal. An outline of the steps:
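Dose cells, wait 24 h, run MMP1 ELISA; cells are human bronchial epithelial primaries. Both increases and decreases relative to DMSO counted.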

Test [2] in a line: BSK_3C_Vis: BioMAP Diversity Plus: 3C Assay for Morphology Visualization (AID 2283025).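 Also: fitted both ways so gain or loss versus DMSO counts.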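 As to AC50: light microscopy image of cell morphology used as background control.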 The conditions noted are these: primary human endothelial cells (HUVEC). An outline of the steps: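 Endothelial cells from human umbilical vein were treated with test chemicals for 24 h and inspected by light microscopy for changes in cell conformation.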
Read-out in test [3]: Pselectin, SELP (gene 6403)
Put plainly: BSK_4H_Pselectin: BioMAP Diversity Plus: 4H Assay for Pselectin Biomarker Activity (AID 2283026). Conditions: primary human endothelial cells (HUVEC); actives raise or lower the signal. An outline of the steps: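 Human vascular endothelium from umbilical vein; P-selectin measured by ELISA at 24 h post-dose, with cytotoxicity checked by sulforhodamine B total-protein staining in parallel cultures (0.1% SRB after 10% TCA fixation, read at 560 nm).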

The nature of test [4]: BSK_4H_SRB: Viability Assessment in the BioMAP Diversity Plus: 4H Assay (AID 2283027).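 Also: cells exposed to compound for 24 h before staining; curves fitted both ways versus DMSO so AC50 may be loss or gain.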 The conditions noted are these: primary human endothelial cells (HUVEC). An outline of the steps:
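Absorbance at 560 nm of SRB-stained total protein served as the viability read-out in confluent primary human umbilical vein endothelium 24 h after chemical treatment. Curves were fitted bidirectionally against DMSO as negative control.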

The nature of test [5]: BSK_BE3C_SRB: Viability Assessment in the BioMAP Diversity Plus: BE3C Assay (AID 2283028).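 As to AC50: fitted both ways so AC50 may mark signal gain or loss versus DMSO.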 The conditions noted are these: primary human bronchial epithelial cells. An outline of the steps:
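Cells (human bronchial epithelial, primary) are treated with chemicals, and after 24 h the parallel cultures are fixed in 10% TCA. These are then stained with 0.1% SRB and read at 560 nm. Gain or loss of signal is fitted relative to DMSO.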

Read-out in test [6]: Thrombomodulin, THBD (gene 7056)
Nature of the test: BSK_3C_Thrombomodulin: BioMAP Diversity Plus: 3C Assay for Thrombomodulin Biomarker Activity (AID 2283029). The conditions noted are these: primary human endothelial cells (HUVEC); actives raise or lower the signal. An outline of the steps:
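Thrombomodulin ELISA, human primary HUVEC, 24 h post-dose; data fitted in both directions relative to DMSO.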

Read-out in test [7]: Human Leukocyte Antigen - DR isotype (HLADR), HLA-DRA (gene 3122)
Nature of the test: BSK_BE3C_HLADR: BioMAP Diversity Plus: BE3C Assay for Human Leukocyte Antigen - DR isotype (HLADR) Biomarker Activity (AID 2283032). Conditions: primary human bronchial epithelial cells; actives raise or lower the signal. An outline of the steps:
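Signal came from an ELISA for HLA-DR in human bronchial epithelial primary cells harvested 24 h after treatment; gain- and loss-of-signal fitting used DMSO controls as reference.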

Read-out in test [8]: Vascular cell adhesion molecule 1 (VCAM1), VCAM1 (gene 7412)
Nature of the test: BSK_4H_VCAM1: BioMAP Diversity Plus: 4H Assay for Vascular cell adhesion molecule 1 (VCAM1) Biomarker Activity (AID 2283033). The conditions noted are these: primary human endothelial cells (HUVEC); actives raise or lower the signal. An outline of the steps: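 Endpoint derived from bidirectional fitting against DMSO controls of VCAM-1 ELISA signal in umbilical vein endothelial cells sampled at 24 h following treatment.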

Read-out in test [9]: Interferon-gamma inducible Protein 10 (IP10), CXCL10 (gene 3627)
Nature of the test: BSK_BE3C_IP10: BioMAP Diversity Plus: BE3C Assay for Interferon-gamma inducible Protein 10 (IP10) Biomarker Activity (AID 2283034). The conditions noted are these: primary human bronchial epithelial cells; actives raise or lower the signal. An outline of the steps:
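Using primary human bronchial epithelial cultures, the assay captures IP-10 by ELISA one day (24 h) after exposure. Parallel SRB staining of total protein flags overt cytotoxicity. Fits run bidirectionally relative to DMSO.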

Read-out in test [10]: Monokine induced gamma interferon (MIG), CXCL9 (gene 4283)
Nature of the test: BSK_BE3C_MIG: BioMAP Diversity Plus: BE3C Assay for Monokine induced gamma interferon (MIG) Biomarker Activity (AID 2283035). Conditions: primary human bronchial epithelial cells; actives raise or lower the signal. An outline of the steps:
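MIG level was determined by ELISA after 24 h chemical treatment of primary human bronchial epithelial cells. Values were fitted bidirectionally with DMSO as the negative control and activity baseline.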

Read-out in test [11]: Transforming growth factor beta 1 (TGFb1), TGFB1 (gene 7040)
Nature of the test: BSK_BE3C_TGFb1: BioMAP Diversity Plus: BE3C Assay for Transforming growth factor beta 1 (TGFb1) Biomarker Activity (AID 2283036). Conditions: primary human bronchial epithelial cells; actives raise or lower the signal. An outline of the steps:
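In this human primary bronchial epithelial system, an ELISA quantified TGF-b1 one day after dosing. Endpoint changes in either direction were fitted relative to DMSO.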

Read-out in test [12]: Plasminogen activator inhibitor-1 (PAI1), SERPINE1 (gene 5054)
Put plainly: BSK_BE3C_PAI1: BioMAP Diversity Plus: BE3C Assay for Plasminogen activator inhibitor-1 (PAI1) Biomarker Activity (AID 2283037). Conditions: primary human bronchial epithelial cells; actives raise or lower the signal. An outline of the steps: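 PAI-1 biomarker levels in treated human bronchial epithelial cells are determined by ELISA at 24 h. Both increases and decreases relative to DMSO are fitted.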

Read-out in test [13]: urokinase plasminogen activator (uPA), PLAU (gene 5328)
Put plainly: BSK_BE3C_uPA: BioMAP Diversity Plus: BE3C Assay for urokinase plasminogen activator (uPA) Biomarker Activity (AID 2283038). Conditions: primary human bronchial epithelial cells; actives raise or lower the signal. An outline of the steps:
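Bronchial epithelial cells (human, primary); chemical 24 h; uPA by ELISA; bidirectional fit vs DMSO. SRB (0.1%, after 10% TCA fixation, 560 nm) in parallel cultures for cytotoxicity.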

Read-out in test [14]: Urokinase-type plasminogen activator receptor (uPAR), PLAUR (gene 5329)
Nature of the test: BSK_BE3C_uPAR: BioMAP Diversity Plus: BE3C Assay for Urokinase-type plasminogen activator receptor (uPAR) Biomarker Activity (AID 2283039). The conditions noted are these: primary human bronchial epithelial cells; actives raise or lower the signal. An outline of the steps: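 A uPAR ELISA serves as the readout, taken 24 h after treating primary human bronchial epithelial cells. Responses in either direction are fitted against DMSO, which defines baseline activity.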

Read-out in test [15]: Interleukin-6 (IL6), IL6 (gene 3569)
Put plainly: BSK_CASM3C_IL6: BioMAP Diversity Plus: CASM3C Assay for Interleukin-6 (IL6) Biomarker Activity for (AID 2283040). The conditions noted are these: primary human coronary artery smooth muscle cells; actives raise or lower the signal.

Read-out in test [16]: Interleukin-8 (IL8), CXCL8 (gene 3576)
Put plainly: BSK_CASM3C_IL8: BioMAP Diversity Plus: CASM3C Assay for Interleukin-8 (IL8) Biomarker Activity (AID 2283042).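 Also: IL-8 protein level quantified by ELISA.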 The conditions noted are these: primary human coronary artery smooth muscle cells; actives raise or lower the signal.

Read-out in test [17]: Human Leukocyte Antigen - DR isotype (HLADR), HLA-DRA (gene 3122)
Put plainly: BSK_CASM3C_HLADR: BioMAP Diversity Plus: CASM3C Assay for Human Leukocyte Antigen - DR isotype (HLADR) Biomarker Activity (AID 2283043).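 Also: cell-surface HLA-DR protein level quantified by ELISA.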 Conditions: primary human coronary artery smooth muscle cells; actives raise or lower the signal.

Read-out in test [18]: Vascular endothelial growth factor receptor 2 (Homo sapiens) (UniProt P35968)
Nature of the test: BSK_4H_VEGFRII: BioMAP Diversity Plus: 4H Assay for Vascular endothelial growth factor receptor 2 (VEGFR2) Biomarker Activity (AID 2283031).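 As to AC50: cell-surface VEGFR2 protein level quantified by ELISA.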 The conditions noted are these: primary human endothelial cells (HUVEC); actives raise or lower the signal. An outline of the steps:
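ELISA read-out of VEGFRII in primary human umbilical vein endothelium, taken 24 h after chemical treatment. Responses are expressed relative to DMSO, with bidirectional fitting.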

Read-out in test [19]: Urokinase-type plasminogen activator receptor (uPAR), PLAUR (gene 5329)
Nature of the test: BSK_4H_uPAR: BioMAP Diversity Plus: 4H Assay for Urokinase-type plasminogen activator receptor (uPAR) Biomarker Activity (AID 2283030). The conditions noted are these: primary human endothelial cells (HUVEC); actives raise or lower the signal. An outline of the steps:
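Cell-surface uPAR ELISA signal, measured 24 h after dosing human umbilical vein endothelial cells, was analyzed with bidirectional fitting relative to DMSO. Parallel SRB staining of total protein tracked overt cytotoxicity.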

Read-out in test [20]: Tissue plasminogen activator (tPA), PLAT (gene 5327)
Put plainly: BSK_BE3C_tPA: BioMAP Diversity Plus: BE3C Assay for Tissue plasminogen activator (tPA) Biomarker Activity (AID 2283041).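 Also: tPA level quantified by ELISA one day after compound addition.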 Conditions: primary human bronchial epithelial cells; actives raise or lower the signal. An outline of the steps: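 Bidirectional curve fitting relative to DMSO defined activity, with tPA detected by ELISA in chemically treated human bronchial epithelial primary cells at 24 hours.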

Molecules are shown by their SMILES. Calls of active or inactive are those of the source. The calls were made as follows: active = hit-call score of the fitted dose curve at least 0.9, where 1 is the maximum; inactive = score below 0.9.

Broadly, the AC50 is the midpoint of the concentration-response curve, whichever way the signal moves. Consider `CC(=O)[O][Hg][c]1ccccc1`, for which the half-maximal activity concentration (AC50) in test [1] is 2.93 µM (active); in test [2], 0.954 µM (active); in [3], 1.29 µM (active); in test [4], 1.68 µM (active); in test [5] it was 1.88 µM (active); in [6], 3.83 µM (active). For the same molecule, the concentration at half-maximal activity (AC50) in [7] is 0.355 µM (active); in [8] it was 2.37 µM (active); in test [9], 0.94 µM (active); in test [10], 2.01 µM (active); in test [11] it was 0.148 µM (active); in [12], 1.42 µM (active). Also, the AC50 in test [13] is 1.06 µM (active); in test [14] it was 1.8 µM (active); in test [15] it was 3.56 µM (active); in [16], 3.6 µM (active); in test [17], 0.58 µM (active).
Turning to `C[C@@H]1C[C@@H]([C@H](O)CC2CC(=O)NC(=O)C2)C(=O)[C@@H](C)C1`, the half-maximal activity concentration (AC50) was 2.51 µM (active) in test [1]; 9.24 µM (active) in test [2]; 3.9 µM (active) in [3]; 7.08 µM (active) in test [4]; 8.73 µM (active) in [18]; 4.95 µM (active) in test [7]. Further, the half-maximal activity concentration (AC50) in [8] was 17.7 µM (active); in test [9], 8.61 µM (active); in [10], 14.4 µM (active); in test [11] it was 2.83 µM (active); in test [12] it was 1.63 µM (active); in test [13], 6.45 µM (active). Moreover, the concentration at half-maximal activity (AC50) in test [14] was 4.03 µM (active); in [15], 1.27 µM (active); in test [16], 6.03 µM (active); in test [17], 1.84 µM (active). Moreover, the result in test [5] and in test [6] was inactive.
In the case of `COP(=S)(OC)Oc1cc(Cl)c(Cl)cc1Cl`, the AC50 in test [1] was 20 µM (active); in test [3], 20 µM (active); in test [4], 20 µM (active); in test [8], 24.9 µM (active); in [9] it was 19.1 µM (active); in test [12] it was 8.51 µM (active). Moreover, the AC50 in test [17] was 20 µM (active). Moreover, the result in [2], in test [6], in [19], in [18], in test [7] and in test [10] was inactive. For the same molecule, the result in [11], in test [13], in test [14], in test [15], in [20] and in test [16] was inactive.
